# Measured values reported in PubChem BioAssay (NCATS).
# Results filed as inconclusive are left out. Entries that show only a call come without a potency. Activity calls are given as the source filed them. Unless noted, the call rests on the fitted dose curve; in most records, active means well fitted curve in the direction sought with a large enough effect; inconclusive means small, poorly fitted or top-dose-only effect, or another doubt; inactive means no such curve, though single readings can be large; an effect the other way counts as inactive or inconclusive.
# What was measured:
# [1] = qHTS assay for measurement of the activity of small molecule inhibitors on Zika virus induced Caspase-3 activity in human iPSC derived neural progenitor cells (hNPCs) (AID 1224857); further: nearly all actives have a fitted effect of over 65% in size
# How it was run: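 Caspase-3/7 induction by a 6-hour ZIKV infection was quantified with a luminescent Caspase-Glo 3/7 reagent incubated 30 minutes at room temperature. Compounds were preincubated with hNPCs for 1 hour; inhibition was calculated against uninfected and infected control wells.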
# [2] = qHTS assay for measurement of the activity of small molecule inhibitors on Zika virus induced Caspase-3 activity in human astrocytoma cells (AID 1224859)
# How it was run: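 In SNB-19 cells plated at 250 cells/well and grown 16-20 h, compounds were applied 1 h before ZIKV (2 FFU/cell). Six hours later caspase-3/7 luminescence was recorded.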
# [3] = Natriuretic polypeptide receptor (hNpr1) antagonism - Pilot counterscreen GloSensor control cell line (AID 1347045; calls by dose curve; further: potency means the concentration at half of the fitted maximal effect)
# How it was run: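 This counterscreen uses HEK293 cells expressing the GIP/pGS-40F cGMP biosensor. Compound-treated cells are challenged with 50 uM sodium nitroprusside, and the luciferase signal is compared before and after stimulation.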
# [4] = biological target: Atrial natriuretic peptide receptor 1 (Homo sapiens) (UniProt P16066); assay: Natriuretic polypeptide receptor (hNpr1) antagonism - Pilot screen (AID 1347049; calls by dose curve;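 further: agonist-evoked cGMP luminescence read 20 min after hNppA addition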; further: potency means the concentration at half of the fitted maximal effect)
# How it was run: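 HEK293 cells expressing hNpr1 and GloSensor cGMP luciferase, 1500/well, loaded with 2% GloSensor reagent 2 h, compound 30 min at room temperature; luminescence read before and 20 min after 0.1 nM hNppA stimulation.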
# [5] = NS1 protein of Zika virus - qHTS assay to identify small molecule inhibitors in human HEK 293 cells (AID 1347053); further: series mostly up to about 46 µM; nearly all actives have a fitted effect of over 55% in size
# How it was run: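 HEK 293; 20 h pre-culture, 37 C/5% CO2; cpd 1 h pre-infection; ZIKV MR766, MOI = 0.5, 24 h, 37 C; TR-FRET NS1 readout (two anti-NS1 Abs); norm. to no-virus vs infected.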
# [6] = biological target: T1, Tyrosine-protein phosphatase non-receptor type substrate 1 (Homo sapiens) + Leukocyte surface antigen CD47 (Homo sapiens) (UniProt P78324+Q08722); assay: CD47-SIRPalpha protein protein interaction - LANCE assay qHTS validation (AID 1347057; active means well fitted curve in the direction sought with a large enough effect in the signal ratio, with a control signal flat, not every such curve was filed as active; the % refers to the signal ratio; further: series mostly up to about 38 µM)
# How it was run: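 First, His-tagged CD47 and Eu-labelled anti-His antibody met the compound for 30 min; next, site-specifically biotinylated SIRPalpha was added for 30 min; finally streptavidin-APC was added before reading the TR-FRET ratio.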
# [7] = biological target: T1, Tyrosine-protein phosphatase non-receptor type substrate 1 (Homo sapiens) + Leukocyte surface antigen CD47 (Homo sapiens); assay: CD47-SIRPalpha protein protein interaction - HTRF assay qHTS validation (AID 1347058; active means well fitted curve in the direction sought with a large enough effect in the signal ratio, not every such curve was filed as active; the % refers to the signal ratio;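 further: recombinant soluble extracellular CD47 with His tag and biotinylated SIRPalpha domains; series mostly up to about 38 µM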)
# How it was run: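 TR-FRET read (Ch1/Ch2 ratio) of soluble extracellular CD47 and Avi-biotinylated SIRPalpha domains in PBS pH 7.4 with 0.05% IGEPAL; 7-point compound titration. Sequential 30 min room-temperature steps; non-biotinylated SIRPalpha as control inhibitor.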
# [8] = biological target: T1, Tyrosine-protein phosphatase non-receptor type substrate 1 (Homo sapiens) + Leukocyte surface antigen CD47 (Homo sapiens); assay: CD47-SIRPalpha protein protein interaction - Alpha assay qHTS validation (AID 1347059);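 further: bead proximity luminescence from CD47 binding SIRPalpha after compound preincubation with SIRPalpha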; further: potency means the concentration at half of the fitted maximal effect
# How it was run: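 Biotinylated Avi-tagged SIRPalpha (25 nM) preincubated 30 min with compound, then His-tagged CD47 (12.5 nM) added 30 min; AlphaScreen with Ni-NTA acceptor and streptavidin donor beads. PBS pH 7.4, 0.05% IGEPAL, room temperature; 7-point titrations.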
# [9] = biological target: Parathyroid hormone/parathyroid hormone-related peptide receptor (Homo sapiens) (UniProt Q03431); assay: qHTS for PTHR1 Agonists: Optimization Screen against the NCGC LOPAC library (AID 1347079);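 further: GloSensor cAMP luminescence in HEK-293 GP2 cells expressing human PTHR1 with IBMX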; further: potency means the concentration at half of the fitted maximal effect
# How it was run: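 Compounds were tested across a qHTS titration. PTHR1-expressing GP2 cells report cAMP rises via GloSensor luminescence after 1 hr compound exposure at 37C with IBMX present.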
# [10] = biological target: N-terminal Xaa-Pro-Lys N-methyltransferase 1 (Homo sapiens) (UniProt Q9BV86); assay: qHTS Assay for Inhibitors of N-terminal methyltransferase 1 (NTMT1): LOPAC validation of the NTMT1 SAHH-coupled ThioGlo3 Assay (AID 1347143);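 further: SAH from peptide methylation measured as thiol fluorescence via SAHH coupling and ThioGlo3; nearly all actives have a fitted effect of over 70% in size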; further: potency means the concentration at half of the fitted maximal effect
# How it was run: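 Recombinant human NTMT1 (125nM) was pre-incubated 1 min at room temperature with compounds over a concentration range, then a mix of 100uM SAM, 10uM SAHH and 15uM ThioGlo3 (concentrations in added reagent) was added. ThioGlo3 fluorescence (ex 340/em 450nm) after 30 min was normalized to the initial reading.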
# [11] = tested on: Zika virus NS2B-NS3 protease (unlinked); assay: Optimization of GU AMC qHTS for Zika virus inhibitors: Unlinked NS2B-NS3 protease assay (AID 1347151); further: nearly all actives have a fitted effect of over 80% in size; further: potency means the concentration at half of the fitted maximal effect
# How it was run: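 Noncovalent complex of NS2B hydrophilic domain and NS3 protease domain, 25 nM final, in 10 mM Tris-HCl pH 8.0, 0.01% Tween 20. AMC fluorescence change over 15 min at room temperature was fitted to a 4-parameter Hill equation.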
# [12] = biological target: Atrial natriuretic peptide receptor 2 (Homo sapiens) (UniProt P20594); assay: Natriuretic polypeptide receptor (hNpr2) antagonism - Pilot subtype selectivity assay (AID 1347050; calls by dose curve; further: potency means the concentration at half of the fitted maximal effect)
# How it was run: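 HEK293 cells expressing hNpr2 and a GloSensor cGMP luciferase sensor, 1500/well, preloaded 2 h with 2% GloSensor reagent, compound 30 min, then 1 nM hNppC for 20 min. Antagonism from luminescence after versus baseline pre-read; LOPAC in 1:5 titrations.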
# [13] = tested on: Zika virus NS2B-NS3 protease (unlinked complex); assay: Confirmatory screen GU AMC qHTS for Zika virus inhibitors (AID 1347153); further: potency means the concentration at half of the fitted maximal effect; nearly all actives have a fitted effect of over 70% in size
# How it was run: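 Unlinked enzyme 25 nM, Tris pH 8.0/0.01% Tween 20; cpd 15 min RT, dark; + AMC substrate 10 µM (Km 18.3 µM); 340/450 nm read at t0 and 15 min; % inhibition → 4-param fit.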
# [14] = P-glycoprotein substrates identified in KB-8-5-11 adenocarcinoma cell line, qHTS therapeutic library screen (AID 1346987); further: potency means the concentration at half of the fitted maximal effect; nearly all actives have a fitted effect of over 65% in size
# How it was run: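 P-gp-mediated resistance screen: KB-8-5-11 cells treated 72 h with compounds in dose-response. CellTiter-Glo viability.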
# T1 sequence (P78324 whole entry, looked up): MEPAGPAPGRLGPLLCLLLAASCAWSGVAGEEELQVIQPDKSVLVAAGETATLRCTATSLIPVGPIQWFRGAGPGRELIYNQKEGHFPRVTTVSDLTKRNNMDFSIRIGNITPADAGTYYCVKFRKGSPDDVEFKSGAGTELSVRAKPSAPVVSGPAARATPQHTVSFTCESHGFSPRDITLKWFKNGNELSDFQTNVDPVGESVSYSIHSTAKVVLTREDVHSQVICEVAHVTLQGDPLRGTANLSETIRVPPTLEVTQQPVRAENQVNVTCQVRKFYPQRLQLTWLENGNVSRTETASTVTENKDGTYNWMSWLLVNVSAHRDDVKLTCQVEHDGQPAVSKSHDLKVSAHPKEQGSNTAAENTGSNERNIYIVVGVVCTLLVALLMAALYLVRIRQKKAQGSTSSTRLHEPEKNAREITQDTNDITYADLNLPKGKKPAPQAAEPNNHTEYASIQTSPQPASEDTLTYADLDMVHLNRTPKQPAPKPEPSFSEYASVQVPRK
# T1 sequence (Q08722 whole entry, looked up): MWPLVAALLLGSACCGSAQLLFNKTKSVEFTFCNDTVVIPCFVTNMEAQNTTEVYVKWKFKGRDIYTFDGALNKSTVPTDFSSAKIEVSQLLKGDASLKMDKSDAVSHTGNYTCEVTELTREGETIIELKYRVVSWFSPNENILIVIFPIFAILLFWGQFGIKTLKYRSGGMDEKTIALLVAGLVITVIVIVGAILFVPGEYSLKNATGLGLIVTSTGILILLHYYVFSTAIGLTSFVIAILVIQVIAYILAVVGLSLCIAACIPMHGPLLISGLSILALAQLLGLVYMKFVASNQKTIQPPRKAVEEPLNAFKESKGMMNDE
# Chain of Atrial natriuretic peptide receptor 2 (Homo sapiens) (P20594 whole entry, looked up): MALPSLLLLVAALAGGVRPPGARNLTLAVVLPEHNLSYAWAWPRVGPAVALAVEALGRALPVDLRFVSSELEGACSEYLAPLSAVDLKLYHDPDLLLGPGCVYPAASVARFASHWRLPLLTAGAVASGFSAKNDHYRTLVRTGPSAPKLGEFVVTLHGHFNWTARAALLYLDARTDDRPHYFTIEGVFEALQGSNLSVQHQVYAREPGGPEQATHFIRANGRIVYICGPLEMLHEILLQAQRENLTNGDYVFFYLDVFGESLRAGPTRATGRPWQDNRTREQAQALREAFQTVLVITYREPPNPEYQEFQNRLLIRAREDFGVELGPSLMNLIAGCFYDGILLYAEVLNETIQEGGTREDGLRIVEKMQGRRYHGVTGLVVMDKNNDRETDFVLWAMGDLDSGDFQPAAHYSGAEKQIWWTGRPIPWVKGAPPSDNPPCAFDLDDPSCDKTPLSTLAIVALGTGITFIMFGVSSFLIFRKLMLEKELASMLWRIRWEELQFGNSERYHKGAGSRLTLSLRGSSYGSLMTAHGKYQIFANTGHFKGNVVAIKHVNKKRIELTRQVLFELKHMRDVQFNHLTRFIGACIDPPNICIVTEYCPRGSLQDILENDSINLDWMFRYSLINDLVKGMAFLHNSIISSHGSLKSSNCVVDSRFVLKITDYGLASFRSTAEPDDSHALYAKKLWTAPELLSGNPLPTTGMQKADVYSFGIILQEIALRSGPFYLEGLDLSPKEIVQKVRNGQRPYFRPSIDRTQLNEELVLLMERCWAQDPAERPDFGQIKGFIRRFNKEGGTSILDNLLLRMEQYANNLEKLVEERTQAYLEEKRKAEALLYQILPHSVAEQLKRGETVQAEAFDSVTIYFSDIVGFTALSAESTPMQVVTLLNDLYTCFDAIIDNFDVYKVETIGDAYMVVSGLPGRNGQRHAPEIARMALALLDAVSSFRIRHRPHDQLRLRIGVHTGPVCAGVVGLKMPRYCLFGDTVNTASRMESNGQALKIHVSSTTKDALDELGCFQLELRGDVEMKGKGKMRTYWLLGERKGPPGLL
# Chain of Parathyroid hormone/parathyroid hormone-related peptide receptor (Homo sapiens) (Q03431 whole entry, looked up): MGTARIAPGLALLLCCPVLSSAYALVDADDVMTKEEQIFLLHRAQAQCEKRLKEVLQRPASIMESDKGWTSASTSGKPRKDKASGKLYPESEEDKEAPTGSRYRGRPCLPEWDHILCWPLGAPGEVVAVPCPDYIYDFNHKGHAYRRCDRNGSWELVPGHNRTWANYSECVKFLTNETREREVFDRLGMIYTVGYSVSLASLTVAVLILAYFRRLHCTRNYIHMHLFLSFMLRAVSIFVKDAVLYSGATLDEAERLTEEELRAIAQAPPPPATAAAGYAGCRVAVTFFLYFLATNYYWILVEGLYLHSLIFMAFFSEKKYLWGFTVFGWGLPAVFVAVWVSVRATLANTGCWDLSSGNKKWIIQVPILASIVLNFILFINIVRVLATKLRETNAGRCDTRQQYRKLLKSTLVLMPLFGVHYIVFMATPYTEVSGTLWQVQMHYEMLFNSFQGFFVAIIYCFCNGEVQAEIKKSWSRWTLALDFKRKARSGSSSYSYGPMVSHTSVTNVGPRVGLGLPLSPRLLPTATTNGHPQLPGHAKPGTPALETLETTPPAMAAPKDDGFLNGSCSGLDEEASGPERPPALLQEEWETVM
# Chain of N-terminal Xaa-Pro-Lys N-methyltransferase 1 (Homo sapiens) (Q9BV86 whole entry, looked up): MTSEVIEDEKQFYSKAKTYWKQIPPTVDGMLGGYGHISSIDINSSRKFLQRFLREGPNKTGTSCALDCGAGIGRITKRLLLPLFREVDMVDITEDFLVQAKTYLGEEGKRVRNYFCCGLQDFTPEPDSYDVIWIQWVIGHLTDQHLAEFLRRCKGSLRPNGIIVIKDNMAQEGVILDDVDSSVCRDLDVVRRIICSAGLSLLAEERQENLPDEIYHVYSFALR
# Chain of Atrial natriuretic peptide receptor 1 (Homo sapiens) (P16066 whole entry, looked up): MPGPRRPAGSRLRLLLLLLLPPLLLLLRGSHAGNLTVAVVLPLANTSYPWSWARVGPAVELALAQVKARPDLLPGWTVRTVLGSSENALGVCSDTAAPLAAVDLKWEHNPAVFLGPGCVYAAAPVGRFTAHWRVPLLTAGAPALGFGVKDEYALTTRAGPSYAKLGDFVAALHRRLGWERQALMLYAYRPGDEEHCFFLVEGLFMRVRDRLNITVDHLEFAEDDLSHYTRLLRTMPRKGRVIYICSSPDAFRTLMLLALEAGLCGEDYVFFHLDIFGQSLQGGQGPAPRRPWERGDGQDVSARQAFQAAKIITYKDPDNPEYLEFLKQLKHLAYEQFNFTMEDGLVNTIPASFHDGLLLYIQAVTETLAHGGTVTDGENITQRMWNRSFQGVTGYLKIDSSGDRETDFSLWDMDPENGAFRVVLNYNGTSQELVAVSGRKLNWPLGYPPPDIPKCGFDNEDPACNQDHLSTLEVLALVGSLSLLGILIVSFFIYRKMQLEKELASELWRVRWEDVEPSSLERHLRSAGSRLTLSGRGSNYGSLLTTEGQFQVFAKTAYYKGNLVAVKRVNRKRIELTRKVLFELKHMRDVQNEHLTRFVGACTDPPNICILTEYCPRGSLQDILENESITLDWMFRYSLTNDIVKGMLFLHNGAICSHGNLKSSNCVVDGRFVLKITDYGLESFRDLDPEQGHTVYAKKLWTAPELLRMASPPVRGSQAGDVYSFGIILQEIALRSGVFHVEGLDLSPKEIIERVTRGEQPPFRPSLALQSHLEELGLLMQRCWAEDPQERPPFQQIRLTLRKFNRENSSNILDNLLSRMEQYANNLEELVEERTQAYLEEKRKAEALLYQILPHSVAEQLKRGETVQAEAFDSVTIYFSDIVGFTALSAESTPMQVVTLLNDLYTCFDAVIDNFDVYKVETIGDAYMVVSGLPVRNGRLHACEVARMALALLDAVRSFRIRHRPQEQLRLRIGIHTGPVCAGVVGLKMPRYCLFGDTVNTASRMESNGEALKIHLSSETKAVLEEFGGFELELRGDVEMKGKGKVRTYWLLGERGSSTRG
Compound,Potency [1],Potency [2],Potency [3],Potency [4],Potency [5],Potency [6],outcome [7],Potency [8],Potency [9],Potency [10],Potency [11],Potency [12],Potency [13],Potency [14]
CC(=O)SC1CC2=CC(=O)CC[C@]2(C)C2CC[C@@]3(C)C(CC[C@@]34CCC(=O)O4)C12 (stereo not given in full),inactive,inactive,inactive,inactive,inactive,inactive,inactive,inactive,inactive,inactive,inactive,,,
O=S(=O)(c1cccc2c(Cl)cccc12)N1CCCNCC1,inactive,inactive,inactive,inactive,,inactive,,inactive,inactive,,inactive,inactive,,
CC(C)(C)c1ccc(/C=C/C(=O)Nc2ccc3c(c2)OCCO3)cc1,inactive,inactive,16.5 µM (active),23.9 µM (active),inactive,inactive,,inactive,inactive,,inactive,,,
Oc1cc2c(cc1O)C(c1ccccc1)CNCC2 (stereo not given),inactive,inactive,inactive,inactive,,inactive,,inactive,inactive,44.7 µM (active),inactive,inactive,,
CC[n+]1c(/C=C/C=C2/N(C)c3ccccc3C2(C)C)sc2ccccc21,inactive,inactive,0.233 µM (active),0.213 µM (active),,,,7.36 µM (active),inactive,35.5 µM (active),,0.233 µM (active),,
Nc1ncnc2c1ncn2C1CCCC1,inactive,,inactive,inactive,inactive,inactive,inactive,inactive,inactive,inactive,inactive,inactive,,
N=S(=O)(O)Cc1noc2ccccc12,inactive,,inactive,inactive,,inactive,inactive,inactive,inactive,inactive,inactive,inactive,,
COc1cccc(OC)c1OCCNCC1CSc2ccccc2O1 (stereo not given),inactive,,inactive,,,inactive,inactive,inactive,inactive,,inactive,inactive,,
C=CCNc1ncnc2ccc(Br)cc12,inactive,,inactive,inactive,inactive,inactive,inactive,inactive,inactive,inactive,inactive,inactive,,
Nc1nc2[nH]c(=O)cnc2c(=O)[nH]1,inactive,,inactive,inactive,inactive,inactive,inactive,inactive,inactive,56.2 µM (active),13.4 µM (active),inactive,,
O=C(O)c1cccnc1C(=O)O,inactive,,inactive,inactive,,inactive,,16.5 µM (active),inactive,inactive,inactive,inactive,,
O=[N+]([O-])c1cccc2cn[nH]c12,inactive,,inactive,inactive,inactive,inactive,,inactive,inactive,inactive,inactive,inactive,,
COc1cc(/C=C(\C#N)C(=O)Nc2nnc(C(F)(F)F)s2)ccc1OCc1ccc(C(F)(F)F)cc1C(F)(F)F,inactive,,14.7 µM (active),23.9 µM (active),inactive,inactive,,,inactive,56.2 µM (active),2.12 µM (active),16.5 µM (active),15.2 µM (active),
Nc1nc2c(cnn2CCc2ccccc2)c2nc(-c3ccco3)nn12,inactive,,inactive,inactive,inactive,inactive,inactive,inactive,inactive,,23.8 µM (active),inactive,,
Cc1ccc([N+](=O)[O-])cc1S(=O)(=O)N(C)C,inactive,,inactive,inactive,inactive,inactive,,inactive,inactive,inactive,inactive,inactive,,
OCC1NCC(O)C(O)C1O (stereo not given),inactive,,inactive,inactive,inactive,inactive,inactive,inactive,inactive,inactive,inactive,inactive,,
CN(C)CCC(c1ccc(Br)cc1)c1ccccn1 (stereo not given),inactive,,inactive,inactive,inactive,inactive,inactive,,inactive,inactive,inactive,,,
CCCCS(=N)(=O)CC[C@H](N)C(=O)O (stereo not given in full),inactive,,inactive,inactive,,inactive,inactive,inactive,inactive,inactive,inactive,inactive,,
COc1ccc2c(c1)c(CC(=O)O)c(C)n2C(=O)c1ccccc1,inactive,,inactive,inactive,inactive,inactive,inactive,inactive,inactive,inactive,inactive,inactive,,
CN(C)S(=O)(=O)c1ccc2c(c1)/C(=C/c1cc3c([nH]1)CCCC3)C(=O)N2,inactive,,,,inactive,,,inactive,inactive,inactive,inactive,,,6.51 µM (active)
C[C@@H](NCCc1ccc(O)cc1)[C@@H](O)c1ccc(O)cc1,inactive,,inactive,inactive,inactive,inactive,inactive,inactive,2.38 µM (active),inactive,inactive,inactive,,
c1ccc2c(c1)CC(N1CCN(c3cccc4c3OCCO4)CC1)C2,inactive,,inactive,inactive,inactive,inactive,inactive,,inactive,,inactive,inactive,,
